Inconclusive results are not listed. Activity calls are given as the source filed them. Rule for the calls: active = hit-call score of the fitted dose curve at least 0.9, where 1 is the maximum; inconclusive = response in the unintended direction; inactive = score below 0.9.
Molecular target: human Akt3 (PKBgamma) AGC Kinase, AKT3 (gene 10000) (UniProt Q9Y243)
Experiment: ERF_FR_ENZ_hAKT3: Eurofins (ERF) Enzymatic Radiometric [Km ATP] KinaseProfiler LeadHunter Assay for human Akt3 (PKBgamma) AGC Kinase
Description: ERF_FR_ENZ_hAKT3 is a biochemical, single-readout assay that uses extracted gene-proteins in a cell-free assay. Measurements were taken 0.5 hour after chemical dosing in a 96-well plate. See Akt3 (PKBgamma) Human AGC Kinase Enzymatic LANCE Assay [Km ATP], Cerep.ERF_FR_ENZ_hAKT3 is an assay component calculated from the ERF_FR_ENZ_hAKT3 assay. It is designed to measure enzyme activity using a type of enzyme reporter as detected by fluorescence intensity with LANCE technology.Data from the assay component ERF_FR_ENZ_hAKT3 was analyzed at the assay endpoint, ERF_FR_ENZ_hAKT3, in the positive analysis fitting direction relative to DMSO as the negative control and baseline of activity. Using a type of enzyme reporter, loss-of-signal activity can be used to understand changes in enzymatic activity as they relate to gene AKT3. To generalize the intended target to other relatable targets, this assay endpoint is annotated to the kinase intended target family, where the subfamily is serine/threonine kinase.
PKBb (h) is incubated with 8 mM MOPS pH 7.0, 0.2 mM EDTA, 30 uM […], 10 mM MgAcetate and [g- 33P]-ATP (specific activity and concentration as required). The reaction is initiated by the addition of the Mg/ATP mix. After incubation for 40 minutes at room temperature, the reaction is stopped by the addition of phosphoric acid to a concentration of 0.5%. […]

Chain of human Akt3 (PKBgamma) AGC Kinase, AKT3 (gene 10000) (Q9Y243 whole entry, looked up): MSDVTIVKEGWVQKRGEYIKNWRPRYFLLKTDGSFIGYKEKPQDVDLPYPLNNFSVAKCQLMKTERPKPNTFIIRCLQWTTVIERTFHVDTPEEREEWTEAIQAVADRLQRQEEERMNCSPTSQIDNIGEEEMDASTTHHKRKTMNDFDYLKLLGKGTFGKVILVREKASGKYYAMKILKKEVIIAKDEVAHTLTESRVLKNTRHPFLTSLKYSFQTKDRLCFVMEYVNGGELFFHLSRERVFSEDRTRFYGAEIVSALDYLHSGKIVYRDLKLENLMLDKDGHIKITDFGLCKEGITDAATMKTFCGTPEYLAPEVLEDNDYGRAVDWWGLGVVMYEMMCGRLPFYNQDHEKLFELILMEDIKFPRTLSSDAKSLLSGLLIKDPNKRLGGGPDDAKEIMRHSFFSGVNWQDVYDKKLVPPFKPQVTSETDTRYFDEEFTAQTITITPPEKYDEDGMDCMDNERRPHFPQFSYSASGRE

Question: Which outcome does the source give for COc1cc(CCC(=O)CC(=O)CCc2ccc(O)c(OC)c2)ccc1O here?
Answer: inactive

Question: O=C(/C=C/c1ccc(O)cc1)CC(=O)/C=C/c1ccc(O)cc1 was tested. Which outcome did it give?
Answer: inactive

From PubChem BioAssay AID2284061 (EPA ToxCast)
